{"source": "PubChem BioAssay (NCI)", "note": "The panel holds about 83,000 compounds, 20% with a hit somewhere; the sample as a whole holds those more often.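 Cells were grown in 96-well plates and exposed to the test compound at a single concentration for 48 hours; results are reported as percent growth, with values below 10 considered active.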 Unmarked numbers belong to inactive results. Calls of active or inactive are those of the source.", "data": [{"test_system": "BT-549 breast", "assay": "NCI-60 one-dose screen, 48 h (100 = growth as untreated, 0 = no growth, -100 = all killed)", "details": "10 µM unless noted", "values": [{"compound": "Cn1c(=O)cc2c3c(c(NCCCO)ccc31)C(=O)c1ccccc1-2", "growth": "73.6%"}, {"compound": "O=C(OC(CO)C(=O)NC12CC3CC(CC(C3)C1)C2)c1ccc(Cl)cc1", "note": "(stereo not drawn)", "growth": "106%"}, {"compound": "N#Cc1nc(-c2ccc(F)cc2)oc1S(=O)(=O)N1CCCCC1", "growth": "80%"}, {"compound": "COC1/C=C/OC2(C)Oc3c(C)c(O)c4c(O)c(c(/C=N/Nc5ccc([N+](=O)[O-])cc5[N+](=O)[O-])c(O)c4c3C2=O)NC(=O)C(C)=C/C=C/C(C)C(O)C(C)C(O)C(C)C(OC(C)=O)C1C", "note": "(stereo not drawn)", "growth": "13.7%"}, {"compound": "O=C1c2c(c3c4ccccc4[nH]c3c3ccc4ccccc4c23)C(=O)N1CCN1CCOCC1", "growth": "69.8%"}, {"compound": "NC(=O)c1cc(I)ccc1NC(=O)/C=C/c1ccccc1", "growth": "61.5%"}, {"compound": "COC(=O)c1c2c(c(C)[n+]([O-])c1C)C(=O)C(NCc1cccc(OC)c1)=CC2=O", "growth": "57.5%"}, {"compound": "COc1ccc(CNc2c3ccccc3nc3ccccc23)cc1", "growth": "80.1%"}, {"compound": "N=C(N)c1ccc(-c2ccc(-c3ccc(Cl)c(Cl)c3)s2)nc1", "growth": "87.5%"}, {"compound": "Nc1c(C(=O)Nc2ccccc2F)sc2nc3c(cc12)CCCC3", "growth": "56.8%"}, {"compound": "Cc1ccc2c(n1)C(=O)C(Br)=C(C1CCCC1)C2=O", "growth": "95.5%"}, {"compound": "N#CC1=C(N)Oc2c(sc3c(Br)cccc23)C1c1ccc(Cl)cc1", "note": "(stereo not drawn)", "growth": "41%"}, {"compound": "COc1ccc(/C=C(\\C#N)n2nnc3cc(F)c(F)cc32)cc1", "growth": "32.2%"}, {"compound": "COc1cc(NS(=O)(=O)c2ccc(-c3cnc(C4CC4)o3)cc2)ccc1F", "growth": "44.6%"}, {"compound": "CN1CCN(c2cc(Nc3cc(C4CC4)[nH]n3)nc(Nc3ccc(CC(=O)NCc4cccc(F)c4)cc3)n2)CC1", "growth": "43.2%"}, {"compound": "O=C(Nc1cccc2ccccc12)NC1CC1", "growth": "91.1%"}, {"compound": "CN(C)CC(C)(C)C(=O)/C=C/c1ccccc1", "growth": "-65% [25 µM] (active)"}, {"compound": "COc1ccc(-c2nn(-c3cccc(Cl)c3)cc2-c2cc(-c3ccc(Br)cc3)nc(N)n2)cc1", "growth": "114%"}, {"compound": "COc1cc2c(c(OC)c1OC)CCC(c1cccc(NC(=O)c3ccc(Br)cc3)c1)O2", "note": "(stereo not drawn)", "growth": "87.5%"}, {"compound": "CCOC(=O)C#Cc1c(C(=O)OCC)nnn1Cc1ccc([N+](=O)[O-])cc1", "growth": "80.2%"}, {"compound": "O=C(N/N=C/c1c(Cl)cccc1Cl)c1cccnc1Nc1cccc(C(F)(F)F)c1", "growth": "43%"}, {"compound": "C#COc1cccc(Nc2c(C#N)cnc3ncc(NC(=O)CCl)cc23)c1", "growth": "40.3% [6.25 µM]"}, {"compound": "CC(C)(Sc1cc(C(C)(C)C)c(O)c(C(C)(C)C)c1)Sc1cc(C(C)(C)C)c(OC(=O)CCCC(=O)O)c(C(C)(C)C)c1", "growth": "64.9%"}, {"compound": "CCOC(=O)C1=C(N)Oc2c(sc3c(F)cccc23)C1c1ccc(O)cc1", "note": "(stereo not drawn)", "growth": "23.3%"}, {"compound": "OCCn1cc(-c2nc(-c3c[nH]c4ncccc34)cs2)c2cc(F)ccc21", "growth": "68.7%"}, {"compound": "O=C(/C=C/c1cccs1)Nc1ncc(Cc2ccccc2F)s1", "growth": "52.3%"}, {"compound": "COc1ccc(CN2c3ccccc3Sc3ccccc32)cc1F", "growth": "49.9%"}, {"compound": "CCN1C(=O)N(CC)C2C1NN=c1s/c(=C\\c3ccccc3F)c(=O)n12", "note": "(stereo not drawn)", "growth": "7.28% (active)"}, {"compound": "CS(=O)(=O)Nc1cncc(-c2ccc3ncnc(Nc4cncc(Cl)c4)c3c2)c1", "growth": "72.6%"}, {"compound": "CS(=O)(=O)c1ccc(-c2cnn3ccc(-c4cccc(S(=O)(=O)C5CC5)c4)nc23)cc1", "growth": "53.4%"}, {"compound": "CN1C(=O)/C(=C\\c2nc([P+](c3ccccc3)(c3ccccc3)c3ccccc3)c(N3CCOCC3)o2)SC1=S", "growth": "26.5%"}, {"compound": "C=C(C)[C@@H]1CCC[C@]2(COS(=O)(=O)c3ccc(C)cc3)CC[C@]3(C)[C@@H](CC[C@@H]4[C@@]5(C)CCCNC(C)(C)[C@@H]5CC[C@]43C)[C@@H]12", "growth": "83.7%"}, {"compound": "Clc1ccc2c(c1)C(c1c[nH]c3ccccc13)(c1c[nH]c3ccccc13)CCO2", "growth": "77.2%"}, {"compound": "O=C(NCCNc1nccc(Nc2ccc(S(=O)(=O)Nc3ccccn3)cc2)n1)c1cccc([N+](=O)[O-])c1", "growth": "96.9%"}, {"compound": "COc1cc2ncnc(Nc3ccc(S(=O)(=O)Nc4cc(C)on4)cc3)c2cc1OCCCN1CCN(c2ccc(F)cc2)CC1", "growth": "119%"}, {"compound": "CN(C)CC1CCC(CN(C)C)C1=O", "note": "(stereo not drawn)", "growth": "110%"}, {"compound": "N#CC1=C(N)Oc2c(ccc3ccccc23)C1c1ccccc1", "note": "(stereo not drawn)", "growth": "-16.5% (active)"}, {"compound": "Cc1ccc(NC(=O)c2sc3nc(C)c(Br)c(C)c3c2N)cc1", "growth": "79.7%"}]}, {"test_system": "MDA-MB-435 melanoma", "assay": "NCI-60 one-dose screen, 48 h (100 = growth as untreated, 0 = no growth, -100 = all killed)", "details": "10 µM unless noted", "values": [{"compound": "Cn1c(=O)cc2c3c(c(NCCCO)ccc31)C(=O)c1ccccc1-2", "growth": "44%"}, {"compound": "O=C(OC(CO)C(=O)NC12CC3CC(CC(C3)C1)C2)c1ccc(Cl)cc1", "note": "(stereo not drawn)", "growth": "94.6%"}, {"compound": "N#Cc1nc(-c2ccc(F)cc2)oc1S(=O)(=O)N1CCCCC1", "growth": "83.8%"}, {"compound": "COC1/C=C/OC2(C)Oc3c(C)c(O)c4c(O)c(c(/C=N/Nc5ccc([N+](=O)[O-])cc5[N+](=O)[O-])c(O)c4c3C2=O)NC(=O)C(C)=C/C=C/C(C)C(O)C(C)C(O)C(C)C(OC(C)=O)C1C", "note": "(stereo not drawn)", "growth": "3.5% (active)"}, {"compound": "O=C1c2c(c3c4ccccc4[nH]c3c3ccc4ccccc4c23)C(=O)N1CCN1CCOCC1", "growth": "58.6%"}, {"compound": "NC(=O)c1cc(I)ccc1NC(=O)/C=C/c1ccccc1", "growth": "-30.5% (active)"}, {"compound": "COC(=O)c1c2c(c(C)[n+]([O-])c1C)C(=O)C(NCc1cccc(OC)c1)=CC2=O", "growth": "-70.6% (active)"}, {"compound": "COc1ccc(CNc2c3ccccc3nc3ccccc23)cc1", "growth": "40.2%"}, {"compound": "N=C(N)c1ccc(-c2ccc(-c3ccc(Cl)c(Cl)c3)s2)nc1", "growth": "10.8%"}, {"compound": "Nc1c(C(=O)Nc2ccccc2F)sc2nc3c(cc12)CCCC3", "growth": "-7.54% (active)"}, {"compound": "Cc1ccc2c(n1)C(=O)C(Br)=C(C1CCCC1)C2=O", "growth": "108%"}, {"compound": "N#CC1=C(N)Oc2c(sc3c(Br)cccc23)C1c1ccc(Cl)cc1", "note": "(stereo not drawn)", "growth": "-23.2% (active)"}, {"compound": "COc1ccc(/C=C(\\C#N)n2nnc3cc(F)c(F)cc32)cc1", "growth": "-54% (active)"}, {"compound": "COc1cc(NS(=O)(=O)c2ccc(-c3cnc(C4CC4)o3)cc2)ccc1F", "growth": "-21.3% (active)"}, {"compound": "CN1CCN(c2cc(Nc3cc(C4CC4)[nH]n3)nc(Nc3ccc(CC(=O)NCc4cccc(F)c4)cc3)n2)CC1", "growth": "24.9%"}, {"compound": "O=C(Nc1cccc2ccccc12)NC1CC1", "growth": "113%"}, {"compound": "CN(C)CC(C)(C)C(=O)/C=C/c1ccccc1", "growth": "-35.9% [25 µM] (active)"}, {"compound": "COc1ccc(-c2nn(-c3cccc(Cl)c3)cc2-c2cc(-c3ccc(Br)cc3)nc(N)n2)cc1", "growth": "99.6%"}, {"compound": "COc1cc2c(c(OC)c1OC)CCC(c1cccc(NC(=O)c3ccc(Br)cc3)c1)O2", "note": "(stereo not drawn)", "growth": "69.1%"}, {"compound": "CCOC(=O)C#Cc1c(C(=O)OCC)nnn1Cc1ccc([N+](=O)[O-])cc1", "growth": "75.2%"}, {"compound": "O=C(N/N=C/c1c(Cl)cccc1Cl)c1cccnc1Nc1cccc(C(F)(F)F)c1", "growth": "36.2%"}, {"compound": "C#COc1cccc(Nc2c(C#N)cnc3ncc(NC(=O)CCl)cc23)c1", "growth": "41.4% [6.25 µM]"}, {"compound": "CC(C)(Sc1cc(C(C)(C)C)c(O)c(C(C)(C)C)c1)Sc1cc(C(C)(C)C)c(OC(=O)CCCC(=O)O)c(C(C)(C)C)c1", "growth": "60.4%"}, {"compound": "COc1c(B(O)O)cccc1-c1cc(C)c2c(ccc3[nH]ncc32)n1", "growth": "92%"}, {"compound": "CCOC(=O)C1=C(N)Oc2c(sc3c(F)cccc23)C1c1ccc(O)cc1", "note": "(stereo not drawn)", "growth": "5.63% (active)"}, {"compound": "OCCn1cc(-c2nc(-c3c[nH]c4ncccc34)cs2)c2cc(F)ccc21", "growth": "5.03% (active)"}, {"compound": "O=C(/C=C/c1cccs1)Nc1ncc(Cc2ccccc2F)s1", "growth": "-64.4% (active)"}, {"compound": "COc1ccc(CN2c3ccccc3Sc3ccccc32)cc1F", "growth": "-33.5% (active)"}, {"compound": "CCN1C(=O)N(CC)C2C1NN=c1s/c(=C\\c3ccccc3F)c(=O)n12", "note": "(stereo not drawn)", "growth": "-37.4% (active)"}, {"compound": "CS(=O)(=O)Nc1cncc(-c2ccc3ncnc(Nc4cncc(Cl)c4)c3c2)c1", "growth": "103%"}, {"compound": "C1CN(SSN2CCOCC2)CCO1", "growth": "0.278% [100 µM] (active)"}, {"compound": "CS(=O)(=O)c1ccc(-c2cnn3ccc(-c4cccc(S(=O)(=O)C5CC5)c4)nc23)cc1", "growth": "59.1%"}, {"compound": "CN1C(=O)/C(=C\\c2nc([P+](c3ccccc3)(c3ccccc3)c3ccccc3)c(N3CCOCC3)o2)SC1=S", "growth": "60%"}, {"compound": "C=C(C)[C@@H]1CCC[C@]2(COS(=O)(=O)c3ccc(C)cc3)CC[C@]3(C)[C@@H](CC[C@@H]4[C@@]5(C)CCCNC(C)(C)[C@@H]5CC[C@]43C)[C@@H]12", "growth": "-25.3% (active)"}, {"compound": "Clc1ccc2c(c1)C(c1c[nH]c3ccccc13)(c1c[nH]c3ccccc13)CCO2", "growth": "94.9%"}, {"compound": "O=C(NCCNc1nccc(Nc2ccc(S(=O)(=O)Nc3ccccn3)cc2)n1)c1cccc([N+](=O)[O-])c1", "growth": "103%"}, {"compound": "COc1cc2ncnc(Nc3ccc(S(=O)(=O)Nc4cc(C)on4)cc3)c2cc1OCCCN1CCN(c2ccc(F)cc2)CC1", "growth": "105%"}, {"compound": "CN(C)CC1CCC(CN(C)C)C1=O", "note": "(stereo not drawn)", "growth": "121%"}, {"compound": "N#CC1=C(N)Oc2c(ccc3ccccc23)C1c1ccccc1", "note": "(stereo not drawn)", "growth": "-38.9% (active)"}, {"compound": "Cc1ccc(NC(=O)c2sc3nc(C)c(Br)c(C)c3c2N)cc1", "growth": "81.8%"}]}]}
